The source made the active and inactive calls. Unless noted, the call rests on the fitted dose curve; in most records, active means well fitted curve in the direction sought with a large enough effect in the repeat runs; inconclusive means weak or mixed curves; inactive means no such curve, though single readings can be large; an effect the other way counts as inactive or inconclusive.
Assays:
[1] = qHTS assay to test for compound auto fluorescence at 535 nm (green) in HEK293 cells (AID 720680)
[2] = qHTS assay to test for compound auto fluorescence at 460 nm (blue) in HEK293 cell free culture (AID 720681)
Method in brief: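 Test compounds were pinned into cell-free culture medium (DMEM with 10% FBS) and fluorescence was read directly at Ex/Em 405/460 nm. Signals were expressed as fluorescence equivalents of triamterene, with DMSO vehicle as control.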

[3] = qHTS assay to test for compound auto fluorescence at 535 nm (green) in HEK293 cell free culture (AID 720682)
Method in brief: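 Fluorescein serves as the green reference fluorophore; each compound's intrinsic emission at 535 nm (excitation 485 nm) is reported as an equivalent amount of that dye, measured in serum-containing DMEM without cells.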

[4] = qHTS assay to test for compound auto fluorescence at 590 nm (red) in HEK293 cell free culture (AID 720683)
Method in brief: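 Tox21 10K library compounds were pinned into cell-free DMEM with 10% FBS and fluorescence was read at excitation 540 nm. Activity is expressed as Rose Bengal sodium equivalency.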

[5] = qHTS assay to test for compound auto fluorescence at 590 nm (red) in HepG2 cell free culture (AID 720684)
Method in brief: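 Measured in medium alone (MEM containing 10% FBS) following pintool addition of compound; emission at 590 nm with 540 nm excitation, referenced to Rose Bengal sodium.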

[6] = qHTS assay to test for compound auto fluorescence at 460 nm (blue) in HepG2 cell free culture (AID 720685)
Method in brief: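 Compound (23 nL) or DMSO pinned into cell-free MEM with 10% FBS; blue fluorescence read at 405/460 nm excitation/emission, expressed as auto-fluorescence equivalency to triamterene.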

[7] = qHTS assay to test for compound auto fluorescence at 535 nm (green) in HepG2 cell free culture (AID 720686)
[8] = qHTS assay to test for compound auto fluorescence at 460 nm (blue) in HepG2 cells (AID 720687)
Method in brief: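 Cells (2,000/well in MEM with 10% FBS) attached overnight at 37 C, then were exposed to compound or DMSO for 1 hr at 37 C, 5% CO2. Fluorescence read at Ex/Em 405/460 nm, expressed as triamterene-equivalent signal.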

[9] = molecular target: Glucocorticoid receptor (Homo sapiens) (UniProt P04150); assay: qHTS assay to identify small molecule agonists of the glucocorticoid receptor (GR) signaling pathway (AID 720691; active means well fitted activation curve with a large enough effect in the signal ratio in the repeat runs, not every such curve was filed as active; inconclusive means weak or mixed curves, or effect the other way; inactive means no such curve, though single readings can be large or run the other way; the % refers to the signal ratio; further: potency means the concentration at half of the fitted maximal effect); details: GR-bla HeLa, beta-lactamase reporter ratio, 18 h; activation: at 62.4 µM (top of the series)
Method in brief: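 GR-bla HeLa cells carrying a GRE-driven beta-lactamase reporter, exposed to compounds for 18 h at 37 C. Reporter activation read as fluorescence after 2 h with LiveBLAzer B/G FRET substrate at room temperature.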

[10] = qHTS assay to identify small molecule antagonists of the glucocorticoid receptor (GR) signaling pathway - cell viability counter screen (AID 720693); further: nearly all actives have a fitted effect of over 55% in size
[11] = qHTS assay to identify small molecule antagonists of the androgen receptor (AR) signaling pathway - cell viability counter screen (AID 743033; further: nearly all actives have a fitted effect of over 45% in size)
[12] = molecular target: Androgen receptor (Homo sapiens) (UniProt P10275); assay: qHTS assay to identify small molecule agonists of the androgen receptor (AR) signaling pathway (AID 743036; active means well fitted activation curve with a large enough effect in the signal ratio in the repeat runs, with a control signal flat, not every such curve was filed as active; inconclusive means weak or mixed curves, or effect the other way; inactive means no such curve, though single readings can be large or run the other way; the % refers to the signal ratio; further: potency means the concentration at half of the fitted maximal effect)
Method in brief: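 Fluorescence from a beta-lactamase FRET substrate served as read-out in AR-UAS-bla GripTite HEK293 cells. Cells were treated with DMSO-dissolved compounds for 16 h at 37C, then with LiveBLAzer B/G substrate for 2 h at room temperature.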

[13] = molecular target: Androgen receptor (Homo sapiens) (UniProt P10275); assay: qHTS assay to identify small molecule agonists of the androgen receptor (AR) signaling pathway using the MDA cell line (AID 743040; further: nearly all actives have a fitted effect of over 20% in size; further: potency means the concentration at half of the fitted maximal effect)
Method in brief: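 Luminescence from ONE-Glo, read after 30 min at room temperature, reflects MMTV-driven luciferase in MDA-kb2 cells (AR- and GR-responsive). Treatment lasted 16 h at 37C, 0% CO2.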

[14] = qHTS assay to identify small molecule antagonists of the androgen receptor (AR) signaling pathway using the MDA cell line - cell viability counter screen (AID 743041; further: nearly all actives have a fitted effect of over 45% in size)
Method in brief: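 Viability counter screen run alongside the AR antagonist reporter: cells seeded 5 h before compound, R1881 added, 16 h incubation at 37C without CO2, fluorescent CellTiter-Fluor signal quantified.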

[15] = molecular target: Androgen receptor (Homo sapiens) (UniProt P10275); assay: qHTS assay to identify small molecule antagonists of the androgen receptor (AR) signaling pathway using the MDA cell line (AID 743042; further: nearly all actives have a fitted effect of over 55% in size)
Method in brief: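 MDA-kb2 cells (human breast carcinoma, stably carrying an MMTV-luciferase reporter responsive to AR and GR) were plated at 3,000 cells/well and preincubated 5 hr at 37C, then given compound plus R1881 agonist for 16 h. ONE-Glo luminescence was read.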

[16] = molecular target: Androgen receptor (Homo sapiens) (UniProt P10275); assay: qHTS assay to identify small molecule antagonists of the androgen receptor (AR) signaling pathway (AID 743035; active means well fitted inhibition curve with a large enough effect in the signal ratio in the repeat runs, not every such curve was filed as active; inconclusive means weak or mixed curves, or effect the other way; inactive means no such curve, though single readings can be large or run the other way; the % refers to the signal ratio)
Method in brief: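 HEK293 cells stably carrying UAS-beta-lactamase reporter, 2,000/well, given compounds plus R1881 agonist and incubated 16 h at 37C. LiveBLAzer B/G FRET substrate then added for 2 h at room temperature before fluorescence reading.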

[17] = qHTS assay for identifying genotoxic compounds that show differential cytotoxicity against isogenic chicken DT40 cell lines with known DNA damage response pathways - wild type cell line (AID 743012); further: nearly all actives have a fitted effect of over 60% in size; further: potency means the concentration at half of the fitted maximal effect
Method in brief: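 Wild-type DT40 cells (300/well) exposed to compounds for 40 hours at 37 C/5% CO2. Viability read by CellTiter-Glo luminescence after 30 min at room temperature.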

[18] = qHTS assay for identifying genotoxic compounds that show differential cytotoxicity against isogenic chicken DT40 cell lines with known DNA damage response pathways - Rad54/Ku70 mutant cell line (AID 743015); further: nearly all actives have a fitted effect of over 60% in size; further: potency means the concentration at half of the fitted maximal effect
[19] = qHTS assay for identifying genotoxic compounds that show differential cytotoxicity against isogenic chicken DT40 cell lines with known DNA damage response pathways - Rev3 mutant cell line (AID 743014); further: nearly all actives have a fitted effect of over 55% in size; further: potency means the concentration at half of the fitted maximal effect

Measured: Potency

Sequence of Glucocorticoid receptor (Homo sapiens) (P04150 whole entry, looked up): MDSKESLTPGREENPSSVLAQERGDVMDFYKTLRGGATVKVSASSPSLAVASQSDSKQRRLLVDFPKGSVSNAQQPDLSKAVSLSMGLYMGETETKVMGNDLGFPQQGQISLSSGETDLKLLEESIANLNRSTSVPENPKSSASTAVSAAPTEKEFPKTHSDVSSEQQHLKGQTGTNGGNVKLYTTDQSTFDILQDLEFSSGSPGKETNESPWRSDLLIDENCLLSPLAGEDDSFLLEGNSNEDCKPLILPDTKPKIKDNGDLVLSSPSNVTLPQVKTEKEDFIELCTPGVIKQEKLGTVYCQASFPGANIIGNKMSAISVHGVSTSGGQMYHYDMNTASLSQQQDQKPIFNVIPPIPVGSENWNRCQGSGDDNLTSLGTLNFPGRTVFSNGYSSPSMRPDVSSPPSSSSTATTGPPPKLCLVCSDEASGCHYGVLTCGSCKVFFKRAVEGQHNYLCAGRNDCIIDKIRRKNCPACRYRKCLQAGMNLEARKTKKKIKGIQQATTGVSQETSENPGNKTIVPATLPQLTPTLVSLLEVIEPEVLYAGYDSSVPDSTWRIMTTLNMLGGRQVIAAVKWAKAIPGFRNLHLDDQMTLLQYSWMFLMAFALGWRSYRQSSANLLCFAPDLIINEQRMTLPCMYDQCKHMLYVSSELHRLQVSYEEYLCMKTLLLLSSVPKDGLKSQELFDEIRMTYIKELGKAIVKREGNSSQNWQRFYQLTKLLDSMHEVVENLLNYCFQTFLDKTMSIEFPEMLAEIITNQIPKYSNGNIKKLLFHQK
Sequence of Androgen receptor (Homo sapiens) (P10275 whole entry, looked up): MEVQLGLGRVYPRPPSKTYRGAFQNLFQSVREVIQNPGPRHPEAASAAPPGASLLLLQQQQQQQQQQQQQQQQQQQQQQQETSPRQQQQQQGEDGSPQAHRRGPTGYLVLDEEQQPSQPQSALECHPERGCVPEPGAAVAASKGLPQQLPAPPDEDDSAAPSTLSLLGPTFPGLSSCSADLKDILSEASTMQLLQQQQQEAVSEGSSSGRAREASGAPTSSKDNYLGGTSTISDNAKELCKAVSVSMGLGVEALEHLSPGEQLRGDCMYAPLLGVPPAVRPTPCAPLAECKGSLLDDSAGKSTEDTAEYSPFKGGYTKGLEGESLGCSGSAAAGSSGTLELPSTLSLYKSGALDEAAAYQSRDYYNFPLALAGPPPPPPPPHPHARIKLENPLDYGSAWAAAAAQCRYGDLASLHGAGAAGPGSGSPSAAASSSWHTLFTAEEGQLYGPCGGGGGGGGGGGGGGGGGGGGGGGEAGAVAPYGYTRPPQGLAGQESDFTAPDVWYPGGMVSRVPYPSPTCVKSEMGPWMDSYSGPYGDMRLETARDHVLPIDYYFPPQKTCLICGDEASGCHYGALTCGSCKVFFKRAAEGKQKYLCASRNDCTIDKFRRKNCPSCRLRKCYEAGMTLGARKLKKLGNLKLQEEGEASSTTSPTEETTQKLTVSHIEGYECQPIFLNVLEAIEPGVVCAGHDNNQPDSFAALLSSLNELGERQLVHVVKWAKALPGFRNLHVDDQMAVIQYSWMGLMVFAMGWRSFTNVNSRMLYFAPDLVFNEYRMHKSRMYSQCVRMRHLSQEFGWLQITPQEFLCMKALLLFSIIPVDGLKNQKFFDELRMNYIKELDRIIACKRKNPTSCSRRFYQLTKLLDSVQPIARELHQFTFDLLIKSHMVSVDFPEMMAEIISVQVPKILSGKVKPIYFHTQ

CC(=O)OCC(=O)[C@@]1(O)[C@H](C)C[C@H]2[C@@H]3C[C@H](F)C4=CC(=O)C=C[C@]4(C)[C@H]3[C@@H](O)C[C@@]21C
active: [9] 26.8 nM [inconclusive] | [12] 1.34 µM | [13] 29.8 nM
not listed: [16] | [17] | [18] | [19]
inactive: all other assays above

CCOC(=O)c1cc(-c2ccccc2)nc2ccc(C)cc12
not listed: [12] | [17] | [18] | [19]
inactive: all other assays above

COc1cc(C)c(/C=C/C(C)=C/C=C/C(C)=C/C(=O)O)c(C)c1C
not listed: [12] | [16] | [17] | [18] | [19]
inactive: all other assays above

COc1ccc(C2(C#N)CCC(C(=O)O)CC2)cc1OC1CCCC1 (stereo unspecified)
not listed: [11] | [12] | [13] | [15] | [16] | [19]
inactive: all other assays above

CCCCC(C)(O)C/C=C/[C@H]1[C@H](O)CC(=O)[C@@H]1CCCCCCC(=O)OC (stereo partly specified)
active: [19] 1.68 µM | [18] 1.19 µM
not listed: [12] | [13] | [15] | [16] | [17]
inactive: all other assays above

O=C(O)c1cc(O)c2c(c1)[O][Bi][O]2
not listed: [12] | [13] | [15] | [16] | [19]
inactive: all other assays above

CCN(CC)CCCC(C)Nc1cc(/C=C/c2ccccc2Cl)nc2cc(Cl)ccc12 (stereo unspecified)
active: [17] 26.6 µM | [18] 29.8 µM
not listed: [11] | [12] | [13] | [15] | [16] | [19]
inactive: all other assays above

CCC(=O)OCC(=O)[C@@]1(OC(=O)CC)[C@H](C)C[C@H]2[C@H]3[C@H]([C@@H](O)C[C@@]21C)[C@@]1(C)C=CC(=O)C=C1C[C@H]3Cl
active: [9] 20.4 nM | [12] 0.144 µM | [13] 40.3 nM
not listed: [17] | [18]
inactive: all other assays above

CC(C)(C)NC(=O)[C@H]1CC[C@H]2[C@@H]3CC=C4C=C(C(=O)O)CC[C@]4(C)[C@H]3CC[C@]12C
not listed: [12] | [17] | [18]
inactive: all other assays above

CC(C)=CCC/C(C)=C/C=C/C(C)=C/C=C/C(C)=C/C=C/C=C(C)/C=C/C=C(C)/C=C/C=C(\C)CCC=C(C)C
active: [17] 29.8 µM
not listed: [12] | [16] | [18] | [19]
inactive: all other assays above

CN[C@@H]1[C@H](O[C@H]2[C@H](O[C@H]3[C@H](O)[C@@H](O)[C@H](N=C(N)N)[C@@H](O)[C@@H]3N=C(N)N)O[C@@H](C)[C@]2(O)C=O)O[C@@H](CO)[C@H](O)[C@H]1O
not listed: [12] | [13] | [15] | [16] | [18] | [19]
inactive: all other assays above

Nc1c(Br)cc(Br)cc1CNC1CCC(O)CC1 (stereo unspecified)
active: [12] 4.77 µM | [13] 1880 nM
not listed: [11] | [16] | [18] | [19]
inactive: all other assays above

CN1CCN2c3ncccc3Cc3ccccc3C2C1 (stereo unspecified)
not listed: [11] | [12] | [13] | [15] | [16] | [17] | [18]
inactive: all other assays above
